Measurements from the supplement of paper PMC11732987, “Enantioselective OTUD7B fragment discovery through chemoproteomics screening and high-throughput optimisation” (Communications Chemistry, 2025).

Tests used:
Assay in all cases: log2 ratio of Biotin-Ahx-Ub-VS probe labelling (fragment/DMSO); higher = less target engagement (more negative = stronger competition), active = hit call of the paper (q ≤ 0.05, log2 ratio ≤ -1)
Settings in all cases: compound concentration: 200 uM; treatment time: 3 h
ALG13 = target: T1, ALG13 (UniProt Q9NP73)
T1 sequence (whole entry): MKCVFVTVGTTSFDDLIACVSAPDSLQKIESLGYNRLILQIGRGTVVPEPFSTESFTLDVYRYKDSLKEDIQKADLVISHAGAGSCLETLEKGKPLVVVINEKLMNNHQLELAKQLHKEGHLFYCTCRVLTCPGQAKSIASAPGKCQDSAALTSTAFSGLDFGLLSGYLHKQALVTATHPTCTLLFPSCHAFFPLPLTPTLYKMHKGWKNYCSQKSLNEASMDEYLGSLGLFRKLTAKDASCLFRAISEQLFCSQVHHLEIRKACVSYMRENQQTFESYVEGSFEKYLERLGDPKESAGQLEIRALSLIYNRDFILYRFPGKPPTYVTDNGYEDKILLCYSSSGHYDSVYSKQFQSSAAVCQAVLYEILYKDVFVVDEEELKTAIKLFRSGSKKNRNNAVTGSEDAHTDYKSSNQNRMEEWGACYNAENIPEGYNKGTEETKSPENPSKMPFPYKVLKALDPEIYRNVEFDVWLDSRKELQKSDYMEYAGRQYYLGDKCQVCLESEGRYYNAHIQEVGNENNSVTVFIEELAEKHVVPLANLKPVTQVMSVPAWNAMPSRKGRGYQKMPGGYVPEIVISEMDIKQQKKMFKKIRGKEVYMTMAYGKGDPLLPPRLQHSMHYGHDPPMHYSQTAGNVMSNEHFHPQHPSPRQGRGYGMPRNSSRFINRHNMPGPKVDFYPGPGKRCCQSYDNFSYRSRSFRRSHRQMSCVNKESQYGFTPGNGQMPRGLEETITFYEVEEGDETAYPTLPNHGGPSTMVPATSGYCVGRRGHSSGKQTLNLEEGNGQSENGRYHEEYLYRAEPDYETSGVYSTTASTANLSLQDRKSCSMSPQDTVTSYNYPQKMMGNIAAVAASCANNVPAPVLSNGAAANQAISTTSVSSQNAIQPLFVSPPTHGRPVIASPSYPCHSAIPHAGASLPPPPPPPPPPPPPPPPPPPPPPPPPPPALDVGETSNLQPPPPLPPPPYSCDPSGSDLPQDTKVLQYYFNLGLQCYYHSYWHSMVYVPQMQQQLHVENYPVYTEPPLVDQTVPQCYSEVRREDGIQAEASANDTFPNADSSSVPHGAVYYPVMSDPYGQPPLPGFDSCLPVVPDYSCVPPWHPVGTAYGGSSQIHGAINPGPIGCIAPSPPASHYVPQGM
Method in brief: (§1)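 Fragment (200 µM) or vehicle was incubated for 3 h with triplicate HEK293T lysate samples of 495 µg, which were then treated with Biotin-Ahx-Ub-VS at 0.5 µM final for 1 h. Labelled DUBs were enriched on NeutrAvidin, digested with LysC and trypsin, and analysed by diaPASEF LC-MS/MS. Values are average log2 fragment/vehicle ratios from an unpaired t-test on global-median-normalised Spectronaut label-free quantities, using proteins with ≥2 unique peptides.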

ATXN3 = ATXN3 (UniProt P54252)
Method in brief: as §1

BAP1 = target: T2, BAP1 (UniProt Q92560)
T2 sequence (whole entry): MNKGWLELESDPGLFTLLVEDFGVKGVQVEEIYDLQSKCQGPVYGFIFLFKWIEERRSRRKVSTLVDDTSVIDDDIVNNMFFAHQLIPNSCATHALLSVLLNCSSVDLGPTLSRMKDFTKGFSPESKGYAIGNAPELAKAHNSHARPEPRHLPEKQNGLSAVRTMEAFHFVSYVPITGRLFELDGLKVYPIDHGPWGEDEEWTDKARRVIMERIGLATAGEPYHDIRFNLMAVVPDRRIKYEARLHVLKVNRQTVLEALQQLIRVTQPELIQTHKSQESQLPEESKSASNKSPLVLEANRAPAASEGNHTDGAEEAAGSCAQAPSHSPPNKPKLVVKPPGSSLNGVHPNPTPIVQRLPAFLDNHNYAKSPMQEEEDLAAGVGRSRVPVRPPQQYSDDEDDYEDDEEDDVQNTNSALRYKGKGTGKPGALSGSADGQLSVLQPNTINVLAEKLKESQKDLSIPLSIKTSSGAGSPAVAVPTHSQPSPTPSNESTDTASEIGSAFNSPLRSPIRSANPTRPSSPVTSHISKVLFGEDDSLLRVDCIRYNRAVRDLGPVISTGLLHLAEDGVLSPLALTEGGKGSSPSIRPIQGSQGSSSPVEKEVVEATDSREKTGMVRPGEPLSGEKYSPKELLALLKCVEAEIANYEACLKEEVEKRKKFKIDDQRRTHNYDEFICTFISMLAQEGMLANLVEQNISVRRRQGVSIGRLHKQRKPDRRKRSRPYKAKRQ
Method in brief: as §1

EIF3F = EIF3F (UniProt O00303)
Method in brief: as §1

EIF3H = EIF3H (UniProt O15372)
Method in brief: as §1

FAM105A = target: T3, FAM105A (UniProt Q9NUU6)
T3 sequence (whole entry): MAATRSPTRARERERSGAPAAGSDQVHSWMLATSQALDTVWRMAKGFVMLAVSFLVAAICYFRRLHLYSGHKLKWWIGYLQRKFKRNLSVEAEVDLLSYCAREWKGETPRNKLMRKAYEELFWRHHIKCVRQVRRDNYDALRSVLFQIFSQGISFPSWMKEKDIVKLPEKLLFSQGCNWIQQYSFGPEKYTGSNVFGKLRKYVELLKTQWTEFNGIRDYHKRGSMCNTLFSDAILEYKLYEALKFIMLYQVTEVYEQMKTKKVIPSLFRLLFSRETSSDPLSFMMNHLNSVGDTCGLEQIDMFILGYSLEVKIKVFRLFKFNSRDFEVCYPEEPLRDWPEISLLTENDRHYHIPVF
Method in brief: as §1

OTUB1 = OTUB1 (UniProt Q96FW1)
Method in brief: as §1

OTUD4 = target: T4, OTUD4 (UniProt Q01804)
T4 sequence (whole entry): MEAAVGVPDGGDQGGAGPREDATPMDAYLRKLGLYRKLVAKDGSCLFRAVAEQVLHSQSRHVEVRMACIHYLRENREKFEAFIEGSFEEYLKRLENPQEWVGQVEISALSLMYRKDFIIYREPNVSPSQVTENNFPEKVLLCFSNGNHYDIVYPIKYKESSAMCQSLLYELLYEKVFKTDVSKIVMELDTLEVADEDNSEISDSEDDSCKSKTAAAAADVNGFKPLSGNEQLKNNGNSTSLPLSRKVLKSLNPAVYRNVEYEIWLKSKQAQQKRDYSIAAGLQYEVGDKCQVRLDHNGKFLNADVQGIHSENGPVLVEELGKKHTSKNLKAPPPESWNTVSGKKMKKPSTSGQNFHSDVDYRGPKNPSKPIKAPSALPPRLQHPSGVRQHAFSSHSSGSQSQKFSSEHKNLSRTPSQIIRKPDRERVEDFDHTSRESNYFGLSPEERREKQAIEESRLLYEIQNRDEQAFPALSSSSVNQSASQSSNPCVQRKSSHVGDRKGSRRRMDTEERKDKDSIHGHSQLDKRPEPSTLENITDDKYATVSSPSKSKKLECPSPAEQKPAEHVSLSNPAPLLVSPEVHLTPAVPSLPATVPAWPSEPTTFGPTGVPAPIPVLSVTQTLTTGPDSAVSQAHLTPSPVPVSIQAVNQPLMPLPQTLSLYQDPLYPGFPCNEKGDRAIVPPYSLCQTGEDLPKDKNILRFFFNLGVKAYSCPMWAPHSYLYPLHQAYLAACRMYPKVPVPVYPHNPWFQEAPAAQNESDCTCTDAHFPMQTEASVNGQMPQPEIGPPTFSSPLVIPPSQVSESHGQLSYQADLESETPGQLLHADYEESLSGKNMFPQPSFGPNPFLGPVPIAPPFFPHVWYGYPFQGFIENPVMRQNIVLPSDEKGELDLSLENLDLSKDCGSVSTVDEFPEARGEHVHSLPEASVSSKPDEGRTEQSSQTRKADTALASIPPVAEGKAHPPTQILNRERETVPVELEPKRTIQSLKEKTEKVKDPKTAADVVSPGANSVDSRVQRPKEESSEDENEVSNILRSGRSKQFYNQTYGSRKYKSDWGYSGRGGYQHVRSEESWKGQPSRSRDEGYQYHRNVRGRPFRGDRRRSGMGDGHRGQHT
Method in brief: as §1

OTUD5 = target: T5, OTUD5 (UniProt Q96G74)
T5 sequence (whole entry): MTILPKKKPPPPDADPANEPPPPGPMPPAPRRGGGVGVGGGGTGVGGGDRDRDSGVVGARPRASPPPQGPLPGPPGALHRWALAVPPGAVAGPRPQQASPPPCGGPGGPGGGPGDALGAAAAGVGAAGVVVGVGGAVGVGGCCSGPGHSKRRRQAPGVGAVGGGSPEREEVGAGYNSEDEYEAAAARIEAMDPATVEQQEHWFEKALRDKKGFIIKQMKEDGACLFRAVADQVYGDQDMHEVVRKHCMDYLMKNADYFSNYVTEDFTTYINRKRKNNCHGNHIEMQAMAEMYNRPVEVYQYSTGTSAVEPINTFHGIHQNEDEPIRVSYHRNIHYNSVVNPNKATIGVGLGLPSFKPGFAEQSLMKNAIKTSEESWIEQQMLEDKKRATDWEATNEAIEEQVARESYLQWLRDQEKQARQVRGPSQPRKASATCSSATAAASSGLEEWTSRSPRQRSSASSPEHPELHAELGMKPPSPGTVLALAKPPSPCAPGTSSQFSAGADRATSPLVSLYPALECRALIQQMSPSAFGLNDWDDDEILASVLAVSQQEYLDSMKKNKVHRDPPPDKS
Method in brief: as §1

Measured: log2 ratio of Biotin-Ahx-Ub-VS probe labelling

Chain of EIF3H (O15372 whole entry): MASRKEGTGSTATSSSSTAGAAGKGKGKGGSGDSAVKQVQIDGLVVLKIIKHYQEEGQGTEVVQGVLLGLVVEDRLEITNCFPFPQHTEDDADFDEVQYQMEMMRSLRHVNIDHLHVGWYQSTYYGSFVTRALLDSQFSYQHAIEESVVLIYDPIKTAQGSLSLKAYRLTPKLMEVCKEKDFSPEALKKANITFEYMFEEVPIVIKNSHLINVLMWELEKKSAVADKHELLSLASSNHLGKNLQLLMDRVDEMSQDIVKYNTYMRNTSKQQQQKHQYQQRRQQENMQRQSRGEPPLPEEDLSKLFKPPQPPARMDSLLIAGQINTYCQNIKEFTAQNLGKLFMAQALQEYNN
Chain of ATXN3 (P54252 whole entry): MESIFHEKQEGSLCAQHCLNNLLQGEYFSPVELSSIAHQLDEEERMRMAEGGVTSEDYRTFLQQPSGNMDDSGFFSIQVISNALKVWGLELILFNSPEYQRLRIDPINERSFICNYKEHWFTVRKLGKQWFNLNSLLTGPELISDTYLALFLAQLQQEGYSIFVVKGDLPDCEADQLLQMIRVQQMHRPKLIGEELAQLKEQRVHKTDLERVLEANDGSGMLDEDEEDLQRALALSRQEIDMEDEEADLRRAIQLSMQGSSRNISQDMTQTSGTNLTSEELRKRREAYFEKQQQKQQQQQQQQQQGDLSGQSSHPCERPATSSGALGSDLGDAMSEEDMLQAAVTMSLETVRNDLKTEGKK
Chain of OTUB1 (Q96FW1 whole entry): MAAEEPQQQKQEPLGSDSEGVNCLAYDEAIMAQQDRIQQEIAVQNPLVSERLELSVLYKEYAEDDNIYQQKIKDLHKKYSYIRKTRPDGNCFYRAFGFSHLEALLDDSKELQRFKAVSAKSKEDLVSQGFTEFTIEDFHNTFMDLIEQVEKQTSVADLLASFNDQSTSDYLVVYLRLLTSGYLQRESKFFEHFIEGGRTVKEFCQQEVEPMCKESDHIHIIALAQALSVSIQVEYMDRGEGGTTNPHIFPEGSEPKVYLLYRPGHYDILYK
Chain of EIF3F (O00303 whole entry): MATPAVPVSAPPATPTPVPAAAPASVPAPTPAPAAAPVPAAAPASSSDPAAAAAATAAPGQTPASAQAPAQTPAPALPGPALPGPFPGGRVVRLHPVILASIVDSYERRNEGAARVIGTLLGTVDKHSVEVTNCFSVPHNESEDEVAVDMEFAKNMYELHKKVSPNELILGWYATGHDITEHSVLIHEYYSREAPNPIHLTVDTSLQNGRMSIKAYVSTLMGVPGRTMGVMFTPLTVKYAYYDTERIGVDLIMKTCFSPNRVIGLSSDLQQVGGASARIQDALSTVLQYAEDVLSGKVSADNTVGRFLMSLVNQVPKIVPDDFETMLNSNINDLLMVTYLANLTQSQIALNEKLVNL

O=C(O)C1Cc2ccccc2CN1C(=O)CCl (centres undefined)
inactive: ALG13 0.144 | ATXN3 -0.269 | BAP1 -0.657 | EIF3F -0.182 | EIF3H -0.0826 | FAM105A 0.395 | OTUB1 -0.323 | OTUD4 -0.404 | OTUD5 -0.562
